From PubChem
Shown are actives, neighbours in structure and some others; about 3.5% of the full set was active somewhere.
GDH-TPI counter-1: GDH-TPI coupling enzyme inhibitors, primary screen, artefact control for M. tuberculosis FBA inhibitor project, biochemical, absorbance, full deck; GDH-TPI coupled enzyme counterscreen, NADH absorbance; inhibition, % at 4.8 µM; 1.2% of 360,000 active; AID 588335, 2011; in the data active means inhibition above about 30%;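 further: 0% = DMSO wells and 100% = wells lacking the enzyme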
FadD28 binding: inhibitors of FadD28 bisubstrate probe binding, primary screen, biochemical, fluorescence polarization, single point | AID 588549, 2011 | 0.22% of 360,000 active | Mycobacterium tuberculosis FadD28 fatty-acid-AMP ligase | inhibition, % at 12.5 µM; in the data active means inhibition above about 8.5%, passing the limit was not always enough
Mtb hypoxia inh: PubChem AID 1159583; M. tuberculosis hypoxia-regulated fluorescent reporter, fluorescence; fluorescence inhibition, % (test concentration not listed); 0.1% of 300,000 active; in the data active means fluorescence inhibition mostly above about 23%, no sharp cut-off; inactive means mostly below about 17%
Mtb UGM inh: M. tuberculosis UGM enzyme inhibitors, primary screen, biochemical, fluorescence polarization, single point | purified UGM, fluorescence polarization probe displacement | inhibition, % at 10 µM | 0.06% of 320,000 active; in the data active means inhibition above about 10%, passing the limit was not always enough
Target sequence (P9WIQ1 whole entry, looked up): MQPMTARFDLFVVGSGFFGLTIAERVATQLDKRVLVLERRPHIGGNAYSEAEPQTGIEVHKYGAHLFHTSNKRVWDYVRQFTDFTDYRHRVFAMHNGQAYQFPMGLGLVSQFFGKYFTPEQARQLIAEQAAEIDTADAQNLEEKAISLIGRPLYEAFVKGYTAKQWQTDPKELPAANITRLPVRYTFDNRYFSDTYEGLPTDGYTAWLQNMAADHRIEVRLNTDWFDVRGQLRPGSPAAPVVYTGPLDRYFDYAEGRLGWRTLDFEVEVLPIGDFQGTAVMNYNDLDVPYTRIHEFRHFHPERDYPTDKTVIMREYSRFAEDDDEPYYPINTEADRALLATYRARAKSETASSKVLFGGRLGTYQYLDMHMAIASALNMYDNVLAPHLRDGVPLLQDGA
Mtb FBA inh: Mtb FBA enzyme inhibitors, primary screen, biochemical, fluorescence, strain H37Rv. AID 588726, 2011. 2.3% of 360,000 active. Fructose-bisphosphate aldolase (Mycobacterium tuberculosis (strain ATCC 25618 / H37Rv)), …. inhibition, % at 1 µM. purified M. tuberculosis FBA, fluorescence read-out;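 further: 0% = vehicle and 100% = reference inhibitor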
Rv3671c inh: Rv3671c serine protease inhibitors, primary screen, biochemical, fluorescence polarization, M. tuberculosis H37Rv. P9WHR9. inhibition, % at 5.96 µM. 0.048% of 320,000 active; in the data active means inhibition above about 38%;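 further: extracellular domain of Rv3671c used as enzyme; 0% = enzyme with DMSO and 100% = no enzyme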
Mtb FBA inh conf: M. tuberculosis aldolase blockers, biochemical, fluorescence, strain H37Rv, confirmation; shares compounds with Mtb FBA inh; purified M. tuberculosis FBA, fluorescence read-out; inhibition, % at 1 µM; AID 651616, 2012; 78% of 5,600 active;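 further: 0% = vehicle wells and 100% = reference inhibitor wells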
GDH-TPI counter-2: GDH-TPI coupling enzyme inhibitors, artefact control for M. tuberculosis FBA inhibitor project, biochemical, fluorescence, high throughput; shares compounds with Mtb FBA inh; GDH-TPI coupled enzyme counterscreen; inhibition, % at 1 µM; 81% of 5,600 active; AID 652141, 2013; in the data active means inhibition above about 10%
GDH-TPI DR: GDH-TPI coupling enzyme inhibitors, dose response, artefact control for M. tuberculosis FBA inhibitor project, biochemical, fluorescence, IC50; IC50, µM; AID 652145, 2013; GDH-TPI coupled enzyme assay, artifact counterscreen; 79% of 170 active; shares compounds with Mtb FBA inh; call rule not given here
Starred values were filed as active, the others as inactive; / = no result given; + = active, no number. Unless noted, no stated cut-off is given here; in the data, active means inhibition above about 27%; inactive means the rest.

SMILES	GDH-TPI counter-1	FadD28 binding	Mtb hypoxia inh	Mtb UGM inh	Mtb FBA inh	Rv3671c inh	Mtb FBA inh conf	GDH-TPI counter-2	others
COc1ccc(NC(=O)Nc2ccc3c(c2)C(=O)N(C(C)CO)CC(C)C(CN(C)C(=O)Nc2ccc(OC)cc2)O3)cc1 (centres undefined)	/	/	1	/	/	/	/	/
COc1ccc(-c2ccc(C(=O)Nc3ccccc3)c3occc23)c(C)c1	4	-4	/	/	-2	/	/	/
O=C(COc1ccc2c3c(c(=O)oc2c1)CCCC3)NCCCN1CCOCC1	23	-2	2	1	29*	-1	89*	64*
COc1cccc(CNC(=S)Nc2ccc3c(c2)c(=O)n(C)n3Cc2ccc(F)cc2)c1	3	-3	/	/	29*	/	130*	94*
CC1CN(C(=O)c2cc(-c3ccc(Cl)s3)nc3ccccc23)CC(C)O1 (centres undefined)	14	-1	1	0	65*	1	76*	60*
Cc1ccc(C=NNC(=O)c2nnn(-c3nonc3N)c2CNc2ccccc2)cc1	/	/	6	/	/	/	/	/
COC(=O)COc1ccc2c(-c3ccc(OC)cc3)cc(=O)oc2c1	18	-2	/	-2	0	0	/	/
N#Cc1nc(-c2ccco2)oc1NCc1ccccc1Cl	19	-3	-4	5	35*	-2	89*	79*
C=CCc1ccccc1OCCOc1ccc([N+](=O)[O-])cc1C=NNC(N)=O	/	/	6	/	/	/	/	/
COc1cccc(N2CC(=O)N(NC(=O)c3sc4nc(C)cc(C)c4c3N)CC2=O)c1	5	-2	-5	2	54*	0	+	175*
CN(Cc1ccc(F)cc1)C(=O)CNC(=O)c1cccs1	4	-2	9	-1	64*	-9	1	-5
O=C1CCN(Cc2ccc(Br)cc2)CCN1C(CO)Cc1ccccc1 (centres undefined)	/	/	5	/	/	/	/	/
CCOCCCNC(=S)NCCCNc1nc2cc3c(cc2cc1C#N)OCO3	18	1	4	0	65*	-9	188*	153*
CNc1cncc(-c2cc(OC)ccc2OC)n1	26	-2	/	/	1	/	/	/
O=S(=O)(O)c1cc(O)c2ccc(Nc3ccccc3)cc2c1	8	24*	-8	/	35*	/	4	-1
COc1cc(C=NN(C)c2ccccc2)cc(Cl)c1O	/	/	8	/	/	/	/	/
CC(=NN1CCN(Cc2cccc3ccccc23)CC1)c1cccnc1	/	/	14	/	/	/	/	/
CCCCn1nc2cc(C(=O)NCC34CC5CC(CC(C5)C3)C4)ccc2c1OC	8	0	3	0	31*	3	57*	43*
CC1(C)CC(NC(=O)c2ccc(F)cc2)CC(C)(C)N1	-2	-3	/	/	-1	/	/	/
O=C(NCc1ccco1)c1cc2nc(-c3cccs3)cc(C(F)(F)F)n2n1	21	-1	1	0	37*	-6	3	-1
O=C(Nc1ccc2c(c1)OCCO2)c1cccs1	13	-2	-19	4	38*	-8	12	10	GDH-TPI DR=>10
COc1ccc(-c2cc(C(=O)N3CCN(c4ncccn4)CC3)c3ccccc3n2)cc1	17	-2	-3	3	31*	-1	149*	123*
CC(C)c1ccc(C=Nn2nnnc2Nc2ccccc2)cc1	/	/	2	/	/	/	/	/
Cc1ccc(C)c(N(C(=O)c2snc(C(N)=O)c2N)C(C(=O)NCC2CCCO2)c2cccs2)c1 (centres undefined)	0	-5	4	-1	36*	-18	19	7
CC(=NO)c1ccc2c3ccccc3n(C)c2c1	/	/	-4	/	/	/	/	/
